Results: the supplement of paper PMC13380429
A number with no mark means an inactive call.

Test system: Vero E6 infected with SARS-CoV-2
Test: inhibition of SARS-CoV-2 cytopathic effect; higher = more antiviral protection, active = above 15
Conditions: 48 h

Row | Structure (SMILES) | inhibition of SARS-CoV-2 cytopathic effect (1 nM) | inhibition of SARS-CoV-2 cytopathic effect (8.33 nM) | inhibition of SARS-CoV-2 cytopathic effect (100 nM) | inhibition of SARS-CoV-2 cytopathic effect (833.33 nM) | inhibition of SARS-CoV-2 cytopathic effect (10000 nM)
1 | CCCCn1ccc(N2CCC(c3ccccc3)CC2)c(Cl)c1=O | 1.82% | 3.38% | 1.99% | 1.64% | -5.17%
2 | CC(C)CN(C[C@@H](OP(=O)(O)O)[C@H](Cc1ccccc1)NC(=O)O[C@H]1CCOC1)S(=O)(=O)c1ccc(N)cc1 [fosamprenavir] | -0.69% | 0.83% | 0.76% | -0.52% | -2.55%
3 | Cc1ccc2c(Br)cc(Br)c(OC(=O)c3ccccc3)c2n1 [broxaldine] | 0.35% | 0.53% | 4.07% | 5.01% | 11.5%
4 | CCCCCCCCCCCCCCSCC(=O)O [tetradecylthioacetic-acid] | 0.56% | 0.01% | -2.65% | -4.9% | 1.48%
5 | COc1ccc(-c2nc(N3CCOCC3)c3sc(CN(C)c4ncc(C(=O)NO)cn4)cc3n2)cn1 | -0.39% | -5.36% | -18.1% | -20.7% | -21.4%
6 | CC1=NN(c2ccc(C)c(C)c2)C(=O)/C1=N\Nc1cccc(-c2cccc(C(=O)O)c2)c1O [eltrombopag] | 2.51% | 2.25% | 2.06% | 0.59% | 0.99%
7 | CC1(C)OC[C@H](NC(=O)Nc2ccc(Br)cc2Br)[C@H](c2ccccc2)O1 | -1.15% | 0.87% | -2.04% | -3.68% | -5.84%
8 | O=C(O)CNC(=O)C1C(=O)N(C2CCCCC2)C(=O)N(C2CCCCC2)C1=O [daprodustat] | -0.26% | 1.23% | 2.21% | 2.38% | -0.29%
9 | CCN(CC)CCOC(=O)c1cc(Cl)c(N)cc1OC | 3.29% | 3.49% | 1.89% | -0.08% | -0.47%
10 | O=C(Nc1cccnn1)N1CCC(=Cc2cccc(Oc3ccc(C(F)(F)F)cn3)c2)CC1 | 0.89% | 1.24% | -0.76% | -0.98% | -3.19%
11 | COc1ccc(-c2coc3cc(O)ccc3c2=O)cc1 [formononetin] | 0.45% | 1.81% | 1.27% | -2.13% | -0.02%
12 | O=C(NOCC(O)CO)c1cc(Br)c(F)c(F)c1Nc1ccc(I)cc1F (stereo not given) | -0.27% | -0.08% | -8.55% | -10% | -12.5%
13 | C=CCNC1=C2C[C@@H](C)C[C@H](OC)[C@H](O)[C@@H](C)/C=C(\C)[C@H](OC(N)=O)[C@@H](OC)/C=C\C=C(/C)C(=O)NC(=CC1=O)C2=O [tanespimycin] | -1.35% | -0.13% | -4.27% | -0.63% | 3.92%
14 | COc1ccc2nc3c(c(N)c2c1)CCCC3 [7-methoxytacrine] | 0.9% | 2.7% | 0.06% | 4.86% | 4.52%
15 | COc1ccc(Cl)cc1NC(=O)Nc1cc(C)nc2ccccc12 | 1.48% | -2.11% | -0.41% | 1.18% | -17.7%
16 | N[C@@H](CS)C(=O)O [L-cysteine] | 1.7% | -1.19% | -0.65% | -1.16% | -5.76%
17 | CC[C@H]1[C@@H]2C[C@H]3[C@@H]4N(C)c5ccccc5[C@]45C[C@@H]([C@@H]2[C@H]5O)N3[C@@H]1O [ajmaline] | -1.1% | -2.42% | 0.36% | 0.5% | -1.16%
18 | CCC[N+]12[C@H](O)[C@@H](CC)[C@@H]3C[C@H]1[C@@H]1N(C)c4ccccc4[C@]14C[C@H]2[C@@H]3[C@H]4O [neo-gilurytmal] | -1.96% | -1.28% | 0.64% | 1.4% | -3.83%
19 | Fc1ccc(-n2cc(CCCCN3CCC4(CC3)OCc3ccccc34)c3ccccc32)cc1 [siramesine] | 0.05% | 1.88% | 1.49% | 4.24% | 28.7% (active)
20 | CCCCCCCC/C=C/CCCCCCCC(=O)OC[C@H]1O[C@@H](n2ccc(N)nc2=O)C(F)(F)[C@@H]1O [gemcitabine-elaidate] | -0.31% | -0.77% | -1.9% | 0.35% | 3%

Row | Structure (SMILES) | inhibition of SARS-CoV-2 cytopathic effect (1 nM) | inhibition of SARS-CoV-2 cytopathic effect (8.33 nM) | inhibition of SARS-CoV-2 cytopathic effect (100 nM) | inhibition of SARS-CoV-2 cytopathic effect (833.33 nM) | inhibition of SARS-CoV-2 cytopathic effect (10000 nM)
21 | CCc1cccc(CC)c1NC(=O)c1nn(C)c2c1CCc1cnc(Nc3ccc(C(=O)NC4CCN(C)CC4)cc3OC(F)(F)F)nc1-2 | 1.19% | 3.71% | 1.53% | 0.13% | 5.39%
22 | Cc1cc(NC(=O)Nc2ccc(F)c(F)c2)n(-c2ccccc2)n1 | -0.5% | -1.46% | 0.29% | -0.03% | 0.43%
23 | CC(=O)Oc1cc2c(s1)CCN(C(C(=O)C1CC1)c1ccccc1F)C2 (stereo not given) [prasugrel] | 2.32% | 1.62% | 0.43% | 2.1% | -0.82%
24 | CN1CCN(CCCN2c3ccccc3Sc3ccc(C(F)(F)F)cc32)CC1 [trifluoperazine] | -0.89% | 1.64% | -3.09% | -4.01% | 14.5%
25 | O=C1CCCC(=O)C1C(=O)c1ccc(C(F)(F)F)cc1[N+](=O)[O-] [nitisinone] | 0.39% | 0.93% | -0.21% | 0.01% | -1.34%
26 | CCCCCCCC/C=C\CCCCCCCC(=O)NCc1ccc(O)c(OC)c1 [olvanil] | 1.88% | -0.08% | 4.43% | 1.07% | 2.19%
27 | Cn1c(=O)c2[nH]c(Br)nc2n(C)c1=O [pamabrom] | 1.59% | 0.19% | 1.39% | 1.95% | -3.72%
28 | Cn1c(C#N)ccc1-c1ccc2c(c1)C(C)(C)OC(=S)N2 [tanaproget] | 3.59% | 4.95% | 0.34% | 3.55% | 1.06%
29 | COc1ccc(CN(CCN(C)C)c2ncccn2)cc1 [thonzylamine] | 0.64% | 0.52% | 0.24% | 3.55% | -0.17%
30 | C/C(=N\NC(=O)[C@@H]1C(=O)NC[C@H]1c1ccccc1)c1cccc(Br)c1 | -1.05% | 1.12% | 1.69% | -2.01% | -2.3%
31 | COc1ccc(C(=O)Nc2sc3c(c2C(N)=O)CCCC3)cc1OC | -0.36% | -0.47% | -3.78% | -0.85% | 0.05%
32 | CS(=O)(=O)N1CCN(Cc2cc3nc(-c4cccc5[nH]ncc45)nc(N4CCOCC4)c3s2)CC1 | -1.74% | -2.51% | 6.27% | -5.78% | 3.43%
33 | N[C@@H](C[C@@H](F)C(=O)O)C(=O)O | 0.4% | 1.43% | 2.09% | -2.92% | -1.49%
34 | Cn1c(=O)c2c(ncn2CC(=O)Nc2ccc(-c3ccccc3)nn2)n(C)c1=O | 2.25% | 0.06% | 1.35% | 4.8% | 7.55%
35 | CCCCCCCCCCC(C)(C)C(=O)Nc1c(OC)cc(OC)cc1OC | 0.52% | 6.1% | 5.14% | 0.51% | 0.93%
36 | O=c1[nH]c2ccc(Cl)cc2c(N[C@@H]2CN3CCC2CC3)c1-c1nc2ccccc2[nH]1 | 0.01% | 0.79% | -0.9% | -5.44% | -15.4%
37 | CNC(=O)c1c(I)c(NC(C)=O)c(I)c(C(=O)O)c1I [iothalamic-acid-d3] | -5.17% | -2.14% | -1.59% | 0.31% | -1.65%
38 | C#CCN[C@@H]1CCc2ccccc21 [rasagiline] | 0.63% | -1.47% | -1.63% | -1.24% | -0.6%
39 | CN1C(=O)N(c2cc(Cl)cc(Cl)c2)C(=O)[C@]12CN(Cc1cc(C(=O)O)cs1)C[C@H]2c1ccc(C#N)cc1 | -1.94% | 0.44% | 1.44% | 0.49% | -0.22%
40 | CCCCCCCCCCCCCCCCCCCCCC(=O)O | 2.81% | 2.25% | 1.57% | 0.29% | 1.77%
